According to publication PMC7862700, “An all-to-all approach to the identification of sequence-specific readers for epigenetic DNA modifications on cytosine”:

Tests used:
Test in all cases: DAPPL (digital affinity profiling via proximity ligation, sequencing); 10 mM Tris-HCl pH 7.5, 50 mM NaCl, 1 mM DTT, 4% glycerol, room temperature, 30 min; GST-TFs on glutathione beads, 16-mer random dsDNA library, 0.1% formaldehyde crosslink after washing; high values mean tight binding
[1] = biological target: T1, FLI1 (Homo sapiens, UniProt Q01543 1-452); details: protein: recombinant; tags: N-terminal GST; dsDNA, one strand shown
T1 sequence: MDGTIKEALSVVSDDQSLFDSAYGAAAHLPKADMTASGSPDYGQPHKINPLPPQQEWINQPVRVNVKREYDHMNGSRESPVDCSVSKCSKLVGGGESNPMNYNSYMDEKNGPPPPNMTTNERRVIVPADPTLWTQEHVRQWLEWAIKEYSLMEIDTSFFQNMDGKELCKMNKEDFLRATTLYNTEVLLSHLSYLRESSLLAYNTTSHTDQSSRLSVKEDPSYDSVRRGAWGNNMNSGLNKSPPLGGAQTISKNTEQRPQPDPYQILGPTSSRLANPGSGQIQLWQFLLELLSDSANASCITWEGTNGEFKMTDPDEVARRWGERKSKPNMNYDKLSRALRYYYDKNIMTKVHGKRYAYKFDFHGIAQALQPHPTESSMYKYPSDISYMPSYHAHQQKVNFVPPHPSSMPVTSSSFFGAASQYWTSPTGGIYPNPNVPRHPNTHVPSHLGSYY
Outline: (§1)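 Sequencing on an Illumina NextSeq500 followed washing, crosslinking with 0.1% formaldehyde, proximity ligation (BsaI/T4 ligase, 1 h, 37 °C) and PCR amplification of pools that had been incubated for 30 min at room temperature with 200 nmole of a random double-stranded 16-mer DNA library in Tris/NaCl/DTT/glycerol buffer. Each pool held DNA-barcoded human transcription factors, expressed in yeast as GST fusions and captured on glutathione beads, plus a tag-only sample. Binding signal is a hexamer's read frequency for a factor divided by its frequency in the tag-only sample.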

[2] = biological target: T2, ELK1 (Homo sapiens, UniProt P19419 1-428); details: protein: recombinant; tags: N-terminal GST; dsDNA, one strand shown
T2 sequence: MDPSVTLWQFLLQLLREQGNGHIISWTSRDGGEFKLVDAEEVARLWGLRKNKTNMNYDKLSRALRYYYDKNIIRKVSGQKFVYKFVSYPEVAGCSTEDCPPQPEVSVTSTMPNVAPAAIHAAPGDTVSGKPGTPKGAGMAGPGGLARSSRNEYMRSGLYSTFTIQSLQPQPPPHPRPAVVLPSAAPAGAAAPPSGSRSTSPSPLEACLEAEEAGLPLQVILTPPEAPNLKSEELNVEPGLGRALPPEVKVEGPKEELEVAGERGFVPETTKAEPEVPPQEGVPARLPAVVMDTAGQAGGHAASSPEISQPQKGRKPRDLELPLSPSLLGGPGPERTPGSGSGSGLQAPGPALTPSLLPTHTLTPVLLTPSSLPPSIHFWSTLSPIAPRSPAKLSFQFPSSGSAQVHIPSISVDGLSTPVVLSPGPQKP
Outline: as §1

[3] = biological target: T3, GABPA (Homo sapiens, UniProt Q06546 1-454); details: protein: recombinant; tags: N-terminal GST; dsDNA, one strand shown
T3 sequence: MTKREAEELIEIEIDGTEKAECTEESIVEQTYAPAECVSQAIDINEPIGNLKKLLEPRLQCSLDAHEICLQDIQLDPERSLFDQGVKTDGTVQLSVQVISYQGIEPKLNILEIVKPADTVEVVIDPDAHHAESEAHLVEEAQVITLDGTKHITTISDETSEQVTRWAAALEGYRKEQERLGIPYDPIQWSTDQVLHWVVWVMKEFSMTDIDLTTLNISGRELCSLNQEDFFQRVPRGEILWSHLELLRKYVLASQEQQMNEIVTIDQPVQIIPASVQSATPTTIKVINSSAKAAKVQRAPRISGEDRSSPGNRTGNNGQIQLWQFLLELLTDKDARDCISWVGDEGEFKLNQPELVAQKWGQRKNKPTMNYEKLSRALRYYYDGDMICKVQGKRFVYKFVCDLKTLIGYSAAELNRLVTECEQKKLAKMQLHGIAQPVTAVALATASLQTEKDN
Outline: as §1

[4] = biological target: T4, ERG (Homo sapiens, UniProt P11308 1-479); details: protein: recombinant; tags: N-terminal GST; dsDNA, one strand shown
T4 sequence: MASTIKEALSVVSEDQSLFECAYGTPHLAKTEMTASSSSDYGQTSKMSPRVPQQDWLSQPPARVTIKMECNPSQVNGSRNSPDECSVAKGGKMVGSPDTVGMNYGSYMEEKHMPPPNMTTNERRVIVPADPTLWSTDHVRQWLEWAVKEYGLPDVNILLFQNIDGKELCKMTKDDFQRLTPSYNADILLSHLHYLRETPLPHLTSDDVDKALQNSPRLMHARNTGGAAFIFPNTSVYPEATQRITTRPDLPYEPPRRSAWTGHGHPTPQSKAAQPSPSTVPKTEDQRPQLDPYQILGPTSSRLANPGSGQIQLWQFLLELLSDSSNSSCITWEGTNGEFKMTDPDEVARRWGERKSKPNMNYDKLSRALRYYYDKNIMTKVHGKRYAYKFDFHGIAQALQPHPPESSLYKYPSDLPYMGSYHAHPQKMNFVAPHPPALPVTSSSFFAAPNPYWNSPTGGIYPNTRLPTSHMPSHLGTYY
Outline: as §1

[5] = biological target: ELF1 (Homo sapiens, UniProt P32519 1-619); details: protein: recombinant; tags: N-terminal GST; dsDNA, one strand shown
Chain of ELF1 (P32519 whole entry): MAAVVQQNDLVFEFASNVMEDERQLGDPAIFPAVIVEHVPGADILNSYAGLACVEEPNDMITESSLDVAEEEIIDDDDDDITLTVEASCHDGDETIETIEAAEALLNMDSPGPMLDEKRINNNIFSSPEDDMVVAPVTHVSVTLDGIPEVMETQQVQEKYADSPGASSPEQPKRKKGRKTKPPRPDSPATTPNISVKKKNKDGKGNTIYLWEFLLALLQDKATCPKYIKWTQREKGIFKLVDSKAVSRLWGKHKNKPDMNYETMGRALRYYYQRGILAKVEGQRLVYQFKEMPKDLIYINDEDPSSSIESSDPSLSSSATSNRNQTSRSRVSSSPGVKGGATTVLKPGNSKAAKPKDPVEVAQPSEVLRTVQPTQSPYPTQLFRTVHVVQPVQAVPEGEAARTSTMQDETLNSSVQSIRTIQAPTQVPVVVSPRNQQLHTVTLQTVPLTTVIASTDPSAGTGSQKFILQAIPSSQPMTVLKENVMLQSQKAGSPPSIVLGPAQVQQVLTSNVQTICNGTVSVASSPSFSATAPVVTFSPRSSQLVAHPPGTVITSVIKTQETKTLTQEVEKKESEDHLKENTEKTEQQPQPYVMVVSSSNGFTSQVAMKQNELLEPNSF
Outline: as §1

[6] = biological target: T5, EHF (Homo sapiens, UniProt Q9NZC4 1-300); details: protein: recombinant; tags: N-terminal GST; dsDNA, one strand shown
T5 sequence: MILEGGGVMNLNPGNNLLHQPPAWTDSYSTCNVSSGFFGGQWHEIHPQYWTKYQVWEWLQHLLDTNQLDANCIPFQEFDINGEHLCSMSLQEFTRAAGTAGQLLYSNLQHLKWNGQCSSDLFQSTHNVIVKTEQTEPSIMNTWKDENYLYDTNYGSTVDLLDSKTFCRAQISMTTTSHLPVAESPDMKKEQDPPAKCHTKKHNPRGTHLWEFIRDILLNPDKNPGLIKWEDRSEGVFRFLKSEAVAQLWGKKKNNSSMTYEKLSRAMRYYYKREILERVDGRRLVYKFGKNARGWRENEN
Outline: as §1

[7] = biological target: SPI1 (Homo sapiens, UniProt P17947 1-270); details: protein: recombinant; tags: N-terminal GST; dsDNA, one strand shown
Outline: as §1

[8] = biological target: SPIB (Homo sapiens, UniProt Q01892 1-262); details: protein: recombinant; tags: N-terminal GST; dsDNA, one strand shown
Chain of SPIB (Q01892 whole entry): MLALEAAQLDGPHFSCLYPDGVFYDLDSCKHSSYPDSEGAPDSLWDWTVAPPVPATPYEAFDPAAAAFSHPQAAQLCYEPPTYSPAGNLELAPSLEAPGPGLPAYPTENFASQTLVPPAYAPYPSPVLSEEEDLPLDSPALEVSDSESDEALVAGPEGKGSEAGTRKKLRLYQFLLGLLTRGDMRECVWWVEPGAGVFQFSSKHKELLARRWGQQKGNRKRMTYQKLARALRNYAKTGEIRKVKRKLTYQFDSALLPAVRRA
Outline: as §1

[9] = biological target: T6, ELK3 (Homo sapiens, UniProt P41970 1-407); details: protein: recombinant; tags: N-terminal GST; dsDNA, one strand shown
T6 sequence: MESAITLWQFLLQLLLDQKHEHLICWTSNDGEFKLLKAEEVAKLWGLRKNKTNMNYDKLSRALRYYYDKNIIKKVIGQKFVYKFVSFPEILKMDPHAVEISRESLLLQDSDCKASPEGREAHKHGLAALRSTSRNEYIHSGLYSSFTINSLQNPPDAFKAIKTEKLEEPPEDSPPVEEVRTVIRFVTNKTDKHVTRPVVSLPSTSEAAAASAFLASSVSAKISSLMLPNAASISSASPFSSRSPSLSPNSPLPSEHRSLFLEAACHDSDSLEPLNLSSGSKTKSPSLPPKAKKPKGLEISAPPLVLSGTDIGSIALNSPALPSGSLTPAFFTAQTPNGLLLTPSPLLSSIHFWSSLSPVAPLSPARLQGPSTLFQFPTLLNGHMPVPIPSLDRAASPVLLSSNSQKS
Outline: as §1

[10] = biological target: T7, FEV (Homo sapiens, UniProt Q99581 1-238); details: protein: recombinant; tags: N-terminal GST; dsDNA, one strand shown
T7 sequence: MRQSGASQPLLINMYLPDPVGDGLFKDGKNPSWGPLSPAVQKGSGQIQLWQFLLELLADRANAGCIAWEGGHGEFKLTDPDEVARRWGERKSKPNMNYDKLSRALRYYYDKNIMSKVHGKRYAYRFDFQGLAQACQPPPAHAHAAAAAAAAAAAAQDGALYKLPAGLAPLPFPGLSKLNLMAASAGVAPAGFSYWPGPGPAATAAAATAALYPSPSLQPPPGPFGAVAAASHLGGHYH
Outline: as §1

[11] = biological target: ETV5 (Homo sapiens, UniProt P41161 1-510); details: protein: recombinant; tags: N-terminal GST; dsDNA, one strand shown
Chain of ETV5 (P41161 whole entry): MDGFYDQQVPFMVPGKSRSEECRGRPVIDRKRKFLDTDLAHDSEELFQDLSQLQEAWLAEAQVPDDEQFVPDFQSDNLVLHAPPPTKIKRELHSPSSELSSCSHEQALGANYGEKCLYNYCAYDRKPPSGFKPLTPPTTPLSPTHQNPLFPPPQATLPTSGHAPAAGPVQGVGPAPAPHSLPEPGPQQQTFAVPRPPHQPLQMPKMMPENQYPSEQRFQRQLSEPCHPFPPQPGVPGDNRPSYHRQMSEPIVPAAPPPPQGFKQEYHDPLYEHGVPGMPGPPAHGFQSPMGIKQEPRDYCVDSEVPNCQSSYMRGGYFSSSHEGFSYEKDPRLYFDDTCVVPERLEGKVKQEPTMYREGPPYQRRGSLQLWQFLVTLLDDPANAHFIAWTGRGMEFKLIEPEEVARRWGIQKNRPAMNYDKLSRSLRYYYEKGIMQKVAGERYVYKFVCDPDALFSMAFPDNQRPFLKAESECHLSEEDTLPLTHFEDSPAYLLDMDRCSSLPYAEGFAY
Outline: as §1

[12] = biological target: HSF1 (Homo sapiens, UniProt Q00613 1-529); details: protein: recombinant; tags: N-terminal GST; chain copies: 3; dsDNA, one strand shown
Chain of HSF1 (Q00613 whole entry): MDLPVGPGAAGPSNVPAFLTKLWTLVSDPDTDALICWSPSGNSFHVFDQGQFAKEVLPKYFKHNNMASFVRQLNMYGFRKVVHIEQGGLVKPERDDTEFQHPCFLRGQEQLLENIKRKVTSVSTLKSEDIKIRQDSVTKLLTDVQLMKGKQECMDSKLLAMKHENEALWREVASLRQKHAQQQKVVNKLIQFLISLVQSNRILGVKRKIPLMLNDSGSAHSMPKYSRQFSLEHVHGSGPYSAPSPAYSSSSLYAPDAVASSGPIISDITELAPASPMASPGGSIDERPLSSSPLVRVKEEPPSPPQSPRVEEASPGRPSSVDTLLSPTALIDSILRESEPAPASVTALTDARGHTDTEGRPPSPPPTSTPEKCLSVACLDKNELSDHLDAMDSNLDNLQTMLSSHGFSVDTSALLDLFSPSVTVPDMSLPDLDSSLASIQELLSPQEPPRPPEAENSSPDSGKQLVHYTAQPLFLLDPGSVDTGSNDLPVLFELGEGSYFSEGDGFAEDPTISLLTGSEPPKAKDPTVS
Outline: as §1

[13] = biological target: T8, SPIC (Homo sapiens, UniProt Q8N5J4 1-248); details: protein: recombinant; tags: N-terminal GST; dsDNA, one strand shown
T8 sequence: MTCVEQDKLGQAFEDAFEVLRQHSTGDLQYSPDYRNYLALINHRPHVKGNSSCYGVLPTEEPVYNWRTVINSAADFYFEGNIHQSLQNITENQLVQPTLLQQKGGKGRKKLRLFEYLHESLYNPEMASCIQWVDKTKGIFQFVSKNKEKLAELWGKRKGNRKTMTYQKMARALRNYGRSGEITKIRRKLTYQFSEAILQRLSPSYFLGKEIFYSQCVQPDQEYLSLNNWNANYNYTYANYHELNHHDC
Outline: as §1

[14] = biological target: ELF4 (Homo sapiens, UniProt Q99607 1-663); details: protein: recombinant; tags: N-terminal GST; dsDNA, one strand shown
Chain of ELF4 (Q99607 whole entry): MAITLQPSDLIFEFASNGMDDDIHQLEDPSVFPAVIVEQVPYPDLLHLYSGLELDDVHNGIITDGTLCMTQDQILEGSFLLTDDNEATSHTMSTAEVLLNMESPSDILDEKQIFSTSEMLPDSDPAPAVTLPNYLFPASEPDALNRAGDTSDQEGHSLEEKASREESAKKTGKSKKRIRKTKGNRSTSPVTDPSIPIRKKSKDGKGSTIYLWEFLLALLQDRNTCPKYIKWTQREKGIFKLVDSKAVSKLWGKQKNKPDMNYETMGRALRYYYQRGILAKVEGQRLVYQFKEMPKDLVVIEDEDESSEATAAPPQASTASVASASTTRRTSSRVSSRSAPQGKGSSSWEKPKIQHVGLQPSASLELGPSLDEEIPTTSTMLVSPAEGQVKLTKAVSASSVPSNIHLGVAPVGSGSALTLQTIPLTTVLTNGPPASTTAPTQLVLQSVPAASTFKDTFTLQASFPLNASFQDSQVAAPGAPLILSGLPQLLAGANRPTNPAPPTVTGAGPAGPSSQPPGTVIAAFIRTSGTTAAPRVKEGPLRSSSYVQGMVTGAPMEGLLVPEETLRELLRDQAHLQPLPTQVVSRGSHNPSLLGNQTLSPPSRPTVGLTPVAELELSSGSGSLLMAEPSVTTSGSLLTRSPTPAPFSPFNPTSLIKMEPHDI
Outline: as §1

[15] = biological target: T9, ELK4 (Homo sapiens, UniProt P28324-2 1-405); details: protein: recombinant; tags: N-terminal GST; dsDNA, one strand shown
T9 sequence: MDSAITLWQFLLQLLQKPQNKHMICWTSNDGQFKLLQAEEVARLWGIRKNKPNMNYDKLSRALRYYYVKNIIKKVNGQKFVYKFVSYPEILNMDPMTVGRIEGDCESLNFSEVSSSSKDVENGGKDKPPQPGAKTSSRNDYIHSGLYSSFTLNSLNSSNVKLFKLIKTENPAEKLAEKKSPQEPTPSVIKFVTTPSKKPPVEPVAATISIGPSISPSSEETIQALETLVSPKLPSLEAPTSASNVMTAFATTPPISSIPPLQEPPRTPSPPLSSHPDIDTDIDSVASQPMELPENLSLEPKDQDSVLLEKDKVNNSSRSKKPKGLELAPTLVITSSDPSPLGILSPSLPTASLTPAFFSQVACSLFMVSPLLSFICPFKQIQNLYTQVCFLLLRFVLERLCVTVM
Outline: as §1

[16] = biological target: T10, ETV2 (Homo sapiens, UniProt O00321 1-342); details: protein: recombinant; tags: N-terminal GST; dsDNA, one strand shown
T10 sequence: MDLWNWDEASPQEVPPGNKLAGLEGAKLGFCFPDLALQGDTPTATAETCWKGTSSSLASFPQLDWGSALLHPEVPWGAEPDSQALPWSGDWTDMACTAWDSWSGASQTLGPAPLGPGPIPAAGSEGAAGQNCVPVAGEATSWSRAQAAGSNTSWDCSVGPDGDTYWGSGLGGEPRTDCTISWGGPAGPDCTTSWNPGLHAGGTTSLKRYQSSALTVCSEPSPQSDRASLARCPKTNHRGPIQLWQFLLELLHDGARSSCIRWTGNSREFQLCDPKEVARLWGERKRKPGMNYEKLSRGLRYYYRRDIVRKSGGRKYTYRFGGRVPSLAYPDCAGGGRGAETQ
Outline: as §1

[17] = biological target: T11, ELF3 (Homo sapiens, UniProt P78545 1-371); details: protein: recombinant; tags: N-terminal GST; dsDNA, one strand shown
T11 sequence: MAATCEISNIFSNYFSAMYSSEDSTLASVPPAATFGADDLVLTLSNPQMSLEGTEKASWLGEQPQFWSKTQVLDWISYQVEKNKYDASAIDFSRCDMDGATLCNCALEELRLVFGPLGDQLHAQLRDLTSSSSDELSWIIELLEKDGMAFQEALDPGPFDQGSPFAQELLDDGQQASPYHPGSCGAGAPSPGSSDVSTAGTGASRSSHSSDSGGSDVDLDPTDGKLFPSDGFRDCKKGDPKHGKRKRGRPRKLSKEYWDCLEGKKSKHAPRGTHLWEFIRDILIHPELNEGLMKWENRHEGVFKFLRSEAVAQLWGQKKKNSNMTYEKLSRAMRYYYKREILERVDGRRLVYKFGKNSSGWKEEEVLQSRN
Outline: as §1

[18] = biological target: CRX (Homo sapiens, UniProt O43186 1-299); details: protein: recombinant; tags: N-terminal GST; dsDNA, one strand shown
Chain of CRX (O43186 whole entry): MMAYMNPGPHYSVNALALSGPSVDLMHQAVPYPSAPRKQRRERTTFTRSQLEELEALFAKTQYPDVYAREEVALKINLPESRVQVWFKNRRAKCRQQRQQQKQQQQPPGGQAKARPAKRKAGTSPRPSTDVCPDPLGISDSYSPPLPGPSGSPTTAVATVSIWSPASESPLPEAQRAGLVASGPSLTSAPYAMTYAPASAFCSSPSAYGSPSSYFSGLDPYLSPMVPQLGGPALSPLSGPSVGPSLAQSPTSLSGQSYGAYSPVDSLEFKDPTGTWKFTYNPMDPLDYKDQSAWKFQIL
Outline: as §1

[19] = biological target: ETV1 (Homo sapiens, UniProt P50549 1-477); details: protein: recombinant; tags: N-terminal GST; dsDNA, one strand shown
Chain of ETV1 (P50549 whole entry): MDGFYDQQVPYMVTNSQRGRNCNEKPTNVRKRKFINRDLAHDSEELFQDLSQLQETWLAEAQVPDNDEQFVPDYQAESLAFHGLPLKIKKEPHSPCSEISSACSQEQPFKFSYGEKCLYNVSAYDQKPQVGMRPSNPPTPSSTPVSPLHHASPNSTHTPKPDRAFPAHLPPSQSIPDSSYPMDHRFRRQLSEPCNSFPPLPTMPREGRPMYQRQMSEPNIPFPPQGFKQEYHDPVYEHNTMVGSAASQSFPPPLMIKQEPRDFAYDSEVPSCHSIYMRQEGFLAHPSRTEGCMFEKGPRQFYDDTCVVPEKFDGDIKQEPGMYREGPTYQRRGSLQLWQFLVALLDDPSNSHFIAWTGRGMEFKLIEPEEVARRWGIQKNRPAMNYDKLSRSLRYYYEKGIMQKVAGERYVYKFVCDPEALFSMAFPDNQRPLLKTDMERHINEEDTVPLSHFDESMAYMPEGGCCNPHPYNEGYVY
Outline: as §1

## TATTTA
[1]
  binding signal: 1.48 fold enrichment (6-mer frequency, TF over GST control)
[2]
  binding signal: 1.5 fold enrichment (6-mer frequency, TF over GST control)
[3]
  binding signal: 1.39 fold enrichment (6-mer frequency, TF over GST control)
[4]
  binding signal: 1.38 fold enrichment (6-mer frequency, TF over GST control)
[5]
  binding signal: 1.42 fold enrichment (6-mer frequency, TF over GST control)
[6]
  binding signal: 1.43 fold enrichment (6-mer frequency, TF over GST control)
[7]
  binding signal: 1.46 fold enrichment (6-mer frequency, TF over GST control)
[8]
  binding signal: 1.39 fold enrichment (6-mer frequency, TF over GST control)
[9]
  binding signal: 1.61 fold enrichment (6-mer frequency, TF over GST control)
[10]
  binding signal: 1.4 fold enrichment (6-mer frequency, TF over GST control)
[11]
  binding signal: 1.47 fold enrichment (6-mer frequency, TF over GST control)
[12]
  binding signal: 1.75 fold enrichment (6-mer frequency, TF over GST control)
[13]
  binding signal: 1.69 fold enrichment (6-mer frequency, TF over GST control)
[14]
  binding signal: 1.45 fold enrichment (6-mer frequency, TF over GST control)
[15]
  binding signal: 1.66 fold enrichment (6-mer frequency, TF over GST control)
[16]
  binding signal: 1.43 fold enrichment (6-mer frequency, TF over GST control)
[17]
  binding signal: 1.57 fold enrichment (6-mer frequency, TF over GST control)
[18]
  binding signal: 2.47 fold enrichment (6-mer frequency, TF over GST control)
[19]
  binding signal: 1.51 fold enrichment (6-mer frequency, TF over GST control)
